Mcl1-Noxa inh – disrupts binding of human Mcl-1 to Noxa peptide; Q07820; 1.5% of 220,000 active; TR-FRET Mcl-1/Noxa peptide binding, 2 h; inhibition, % at 21.7 µM;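 active = compounds that cut the protein-peptide binding signal by more than 50% relative to plate controls in a single-dose test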;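 note: His-tagged Mcl-1 with rhodamine Noxa BH3 peptide and terbium anti-His antibody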
MCL1 BIM primary – disrupts human MCL1 binding to BIM-BH3 peptide; 0.68% of 320,000 active; Q07820; inhibition, % at 10.9 µM; GST-MCL1 / FITC-Bim-BH3 fluorescence polarization;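 active = inhibition above the mean inhibition of all tested compounds plus 3 SD, set per campaign, cut at about 40% in these data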;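 note: higher means more loss of mP so more displacement of Bim peptide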
Mcl1 Bid PPI – Mcl-1/Bid interaction inhibition. Q07820. TR-FRET Mcl-1/Bid-Dy647 peptide binding, 1536-well. inhibition, % at 21.7 µM. 0.97% of 220,000 active. AID 1021;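 active = compounds that cut the binding signal by more than half at the single screening dose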;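 note: His-tagged Mcl-1 with europium anti-His antibody binding Bid BH3 peptide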
eIF4E 4G PPI – blocks eIF4E binding to eIF4G; P63073+Q04637; inhibition, % at 21.7 µM; 0.37% of 220,000 active; TR-FRET eIF4E-eIF4GI(517-606) binding, 2 h;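 active = inhibition above about 30%, limit read from the data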
14-3-3 Bad PPI – disrupts binding of bovine 14-3-3 zeta to phospho-Bad peptide; TR-FRET 14-3-3zeta/Dy647-pBad peptide displacement, 1 h; inhibition, % at 21.7 µM; 0.71% of 220,000 active; AID 781;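 active = inhibition above about 70%, limit read from the data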
Target sequence (P63103 whole entry, looked up): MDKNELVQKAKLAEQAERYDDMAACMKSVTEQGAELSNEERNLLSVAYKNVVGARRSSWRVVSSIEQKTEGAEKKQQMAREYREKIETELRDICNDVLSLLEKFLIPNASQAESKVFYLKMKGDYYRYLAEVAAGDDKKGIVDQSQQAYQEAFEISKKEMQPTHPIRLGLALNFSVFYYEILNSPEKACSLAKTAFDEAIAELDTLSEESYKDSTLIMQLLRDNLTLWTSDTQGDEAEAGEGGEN
Mcl-1 Bim block – disrupts Bim peptide binding to human Mcl-1; inhibition, % at 10 µM; AID 1009; Q07820; 0.1% of 190,000 active; Bead-based flow cytometry, Bim peptide-Mcl-1 binding; in the data active = inhibition above about 40%
Hits are given with their value; [ ] = dose if it differs, or a comment. Most compounds without a hit are left out; they make up all but 2.6% or so of the library.

Screening Nc1ccc(S(=O)(=O)N2CCCc3ccccc32)cc1 returned Mcl1-Noxa inh inactive, MCL1 BIM primary inactive, Mcl1 Bid PPI inactive, eIF4E 4G PPI 62.4, 14-3-3 Bad PPI inactive and Mcl-1 Bim block inactive.
COc1ccc(/C=C2/SC(=S)N(c3ccc(S(=O)(=O)Nc4nccs4)cc3)C2=O)cc1 was read as Mcl1-Noxa inh 101, MCL1 BIM primary inactive, Mcl1 Bid PPI inactive, eIF4E 4G PPI inactive and 14-3-3 Bad PPI inactive.
O=C(c1ccco1)N1CCN(c2ccc([N+](=O)[O-])c(N3CCOCC3)c2)CC1 was read as Mcl1-Noxa inh inactive, MCL1 BIM primary inactive, Mcl1 Bid PPI inactive, eIF4E 4G PPI inactive, 14-3-3 Bad PPI inactive and Mcl-1 Bim block inactive.
`COc1ccc(CCNC(=O)c2ccccc2Cl)cc1OC` gave Mcl1-Noxa inh inactive, MCL1 BIM primary inactive, Mcl1 Bid PPI inactive, eIF4E 4G PPI inactive, 14-3-3 Bad PPI inactive and Mcl-1 Bim block inactive.
Screening COC(=O)C1=C(O)C(C(=O)OC)C(c2ccc(C)cc2)C(C#N)(C#N)C1c1ccc(C)cc1 (configuration not stated) returned Mcl1-Noxa inh inactive, MCL1 BIM primary inactive, Mcl1 Bid PPI inactive, eIF4E 4G PPI inactive, 14-3-3 Bad PPI inactive and Mcl-1 Bim block inactive.
For O=C(CCSCCC(=O)NCc1ccco1)NCc1ccco1 the results were Mcl1-Noxa inh 54, MCL1 BIM primary inactive, Mcl1 Bid PPI inactive, eIF4E 4G PPI inactive, 14-3-3 Bad PPI inactive and Mcl-1 Bim block inactive.
Screening O=C(NC(=S)Nc1nc2ccc(F)cc2s1)c1ccco1 returned Mcl1-Noxa inh inactive, MCL1 BIM primary inactive, Mcl1 Bid PPI inactive, eIF4E 4G PPI inactive, 14-3-3 Bad PPI inactive and Mcl-1 Bim block inactive.
`COc1cc(/C=C2\S/C(=N/S(=O)(=O)c3ccccc3)NC2=O)c([N+](=O)[O-])cc1OC` gave Mcl1-Noxa inh 57.0, MCL1 BIM primary inactive, Mcl1 Bid PPI inactive, eIF4E 4G PPI inactive and 14-3-3 Bad PPI inactive.
CCN(CC)c1ccc(C=Nc2cccnc2Cl)c(O)c1 was read as MCL1 BIM primary 50.8.
For CC[C@H](C)NC(=O)c1ccc(Cn2c(=S)[nH]c3c([nH]c4ccc(OC)cc43)c2=O)cc1 the results were Mcl1-Noxa inh 76.0, MCL1 BIM primary inactive, Mcl1 Bid PPI inactive, eIF4E 4G PPI inactive, 14-3-3 Bad PPI inactive and Mcl-1 Bim block inactive.
Screening COc1ccc(C2=NC(=O)/C(=C\c3cc(OC)c(OC)c(OC)c3)O2)cc1 returned Mcl1-Noxa inh inactive, MCL1 BIM primary inactive, Mcl1 Bid PPI 54, eIF4E 4G PPI inactive, 14-3-3 Bad PPI inactive and Mcl-1 Bim block inactive.
`Cc1cccn2c(=O)c(C=O)c(Cl)nc12` gave Mcl1-Noxa inh inactive, MCL1 BIM primary inactive, Mcl1 Bid PPI 50.6, eIF4E 4G PPI inactive and 14-3-3 Bad PPI inactive.
For Cc1nnc(Nc2ccc3c(c2)OCO3)c2ccccc12 the results were Mcl1-Noxa inh inactive, MCL1 BIM primary inactive, Mcl1 Bid PPI inactive, eIF4E 4G PPI inactive, 14-3-3 Bad PPI 82[fluorescence artefact?] and Mcl-1 Bim block inactive.
`O=S(=O)(/N=C/c1c(O)ccc2ccccc12)c1cccs1` gave Mcl1-Noxa inh inactive, MCL1 BIM primary inactive, Mcl1 Bid PPI inactive, eIF4E 4G PPI inactive, 14-3-3 Bad PPI inactive and Mcl-1 Bim block inactive.
`COc1ccc(OC)c(NC(=O)CSc2nc(=O)n(Cc3ccccn3)c3c2CCC3)c1` gave MCL1 BIM primary inactive.
Screening CCOC(=O)C(CC)Sc1ccc2nnc(CCNS(=O)(=O)c3ccccc3)n2n1 (configuration not stated) returned Mcl1-Noxa inh inactive, MCL1 BIM primary inactive, Mcl1 Bid PPI inactive, eIF4E 4G PPI inactive, 14-3-3 Bad PPI inactive and Mcl-1 Bim block inactive.
`COc1cccc(C2C([N+](=O)[O-])=C(N)Oc3cc(C)oc(=O)c32)c1` (configuration not stated) gave Mcl1-Noxa inh inactive, MCL1 BIM primary inactive, Mcl1 Bid PPI inactive, eIF4E 4G PPI inactive and 14-3-3 Bad PPI inactive.
`CCCc1nc2c(C)ccc(C)c2c(N)c1CC` gave Mcl1-Noxa inh inactive, MCL1 BIM primary inactive, Mcl1 Bid PPI 58, eIF4E 4G PPI inactive, 14-3-3 Bad PPI inactive and Mcl-1 Bim block inactive.
Screening CN1N=C(C(=O)N2CCCC(C(=O)c3cccc(C(F)(F)F)c3)C2)CCC1=O (configuration not stated) returned Mcl1-Noxa inh inactive, MCL1 BIM primary inactive, Mcl1 Bid PPI inactive, eIF4E 4G PPI inactive, 14-3-3 Bad PPI inactive and Mcl-1 Bim block 48.
`CC(=O)Nc1ccc(C(=O)CN2C(=O)NC3(CCOc4ccccc43)C2=O)c(F)c1` (configuration not stated) gave MCL1 BIM primary inactive.
